Source: the supplement of paper PMC12819154, “High-throughput peptide-centric local stability assay extends protein–ligand identification to membrane proteins, tissues and bacteria” (Nature Structural & Molecular Biology, 2025)

compound: CN[C@@H]1C[C@H]2O[C@@](C)([C@@H]1OC)n1c3ccccc3c3c4c(c5c6ccccc6n2c5c31)C(=O)NC4 [staurosporine]; assay: log2 fold change of tryptic peptide abundance, ligand vs vehicle (limited proteolysis) (log2 ratio); higher = more trypsin-susceptible (destabilized); details: ligand concentration: 20 uM; sample: mouse liver crude lysate; replicate design: treated separately

Sequence of UniProt A2A8Z1 (A2A8Z1 whole entry): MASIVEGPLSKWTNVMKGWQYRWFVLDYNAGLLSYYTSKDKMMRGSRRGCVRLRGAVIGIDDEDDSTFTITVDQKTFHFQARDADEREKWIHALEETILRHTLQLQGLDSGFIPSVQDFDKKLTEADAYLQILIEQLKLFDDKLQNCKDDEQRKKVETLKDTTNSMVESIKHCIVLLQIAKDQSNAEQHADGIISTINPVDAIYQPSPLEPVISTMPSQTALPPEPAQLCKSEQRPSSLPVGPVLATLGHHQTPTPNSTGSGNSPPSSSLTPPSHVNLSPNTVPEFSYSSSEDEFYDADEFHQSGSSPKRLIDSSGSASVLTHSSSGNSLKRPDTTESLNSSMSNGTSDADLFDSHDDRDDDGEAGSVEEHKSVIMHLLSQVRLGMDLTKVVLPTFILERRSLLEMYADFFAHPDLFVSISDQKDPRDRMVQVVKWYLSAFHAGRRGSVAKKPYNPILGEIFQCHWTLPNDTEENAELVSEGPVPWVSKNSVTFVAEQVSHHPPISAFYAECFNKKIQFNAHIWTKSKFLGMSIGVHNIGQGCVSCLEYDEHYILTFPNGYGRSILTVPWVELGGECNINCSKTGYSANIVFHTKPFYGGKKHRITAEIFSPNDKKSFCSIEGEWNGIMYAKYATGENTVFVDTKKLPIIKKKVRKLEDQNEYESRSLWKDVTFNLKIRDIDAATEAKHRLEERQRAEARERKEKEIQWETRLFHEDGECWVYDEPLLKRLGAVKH
Sequence of UniProt O55137 (O55137 whole entry): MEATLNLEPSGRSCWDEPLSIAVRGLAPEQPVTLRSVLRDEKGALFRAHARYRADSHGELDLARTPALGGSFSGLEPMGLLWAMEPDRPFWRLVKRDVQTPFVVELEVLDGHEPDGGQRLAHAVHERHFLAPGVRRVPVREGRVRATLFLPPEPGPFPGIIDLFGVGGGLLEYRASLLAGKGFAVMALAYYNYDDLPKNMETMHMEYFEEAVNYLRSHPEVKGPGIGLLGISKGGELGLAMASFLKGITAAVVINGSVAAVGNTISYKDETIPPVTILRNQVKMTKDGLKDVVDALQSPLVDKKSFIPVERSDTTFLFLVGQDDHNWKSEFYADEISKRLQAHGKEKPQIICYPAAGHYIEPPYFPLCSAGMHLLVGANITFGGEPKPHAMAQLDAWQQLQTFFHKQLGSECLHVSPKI
Sequence of UniProt O35492 (O35492 whole entry): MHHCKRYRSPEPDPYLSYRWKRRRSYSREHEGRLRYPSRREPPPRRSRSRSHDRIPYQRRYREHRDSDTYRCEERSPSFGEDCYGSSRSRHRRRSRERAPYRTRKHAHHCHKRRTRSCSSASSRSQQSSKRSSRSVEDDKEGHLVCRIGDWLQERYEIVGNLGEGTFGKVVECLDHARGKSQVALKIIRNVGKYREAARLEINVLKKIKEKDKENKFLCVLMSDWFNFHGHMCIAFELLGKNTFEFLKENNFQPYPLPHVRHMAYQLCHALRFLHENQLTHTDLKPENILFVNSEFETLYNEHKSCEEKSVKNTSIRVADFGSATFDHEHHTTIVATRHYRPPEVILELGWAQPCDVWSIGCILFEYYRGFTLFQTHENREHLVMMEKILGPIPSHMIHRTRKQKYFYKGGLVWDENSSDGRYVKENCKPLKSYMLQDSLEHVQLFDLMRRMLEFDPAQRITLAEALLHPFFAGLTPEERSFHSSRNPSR
Sequence of UniProt P28652 (P28652 whole entry): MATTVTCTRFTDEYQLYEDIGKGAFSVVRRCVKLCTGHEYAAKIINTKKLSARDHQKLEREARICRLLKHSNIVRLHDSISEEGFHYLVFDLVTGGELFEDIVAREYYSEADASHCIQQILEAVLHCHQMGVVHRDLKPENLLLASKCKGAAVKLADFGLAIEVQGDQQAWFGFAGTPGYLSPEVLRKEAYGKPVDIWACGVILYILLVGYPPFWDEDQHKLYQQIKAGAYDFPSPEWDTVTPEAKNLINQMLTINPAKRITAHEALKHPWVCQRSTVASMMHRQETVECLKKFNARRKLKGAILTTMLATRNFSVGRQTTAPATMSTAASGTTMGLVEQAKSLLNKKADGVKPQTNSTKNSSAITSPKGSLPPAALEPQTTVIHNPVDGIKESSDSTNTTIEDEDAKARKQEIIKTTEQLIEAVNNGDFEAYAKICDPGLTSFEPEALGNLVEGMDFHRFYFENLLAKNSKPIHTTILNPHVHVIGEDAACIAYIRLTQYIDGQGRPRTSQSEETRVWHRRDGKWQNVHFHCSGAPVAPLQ
Sequence of UniProt Q6PDN3 (Q6PDN3 whole entry): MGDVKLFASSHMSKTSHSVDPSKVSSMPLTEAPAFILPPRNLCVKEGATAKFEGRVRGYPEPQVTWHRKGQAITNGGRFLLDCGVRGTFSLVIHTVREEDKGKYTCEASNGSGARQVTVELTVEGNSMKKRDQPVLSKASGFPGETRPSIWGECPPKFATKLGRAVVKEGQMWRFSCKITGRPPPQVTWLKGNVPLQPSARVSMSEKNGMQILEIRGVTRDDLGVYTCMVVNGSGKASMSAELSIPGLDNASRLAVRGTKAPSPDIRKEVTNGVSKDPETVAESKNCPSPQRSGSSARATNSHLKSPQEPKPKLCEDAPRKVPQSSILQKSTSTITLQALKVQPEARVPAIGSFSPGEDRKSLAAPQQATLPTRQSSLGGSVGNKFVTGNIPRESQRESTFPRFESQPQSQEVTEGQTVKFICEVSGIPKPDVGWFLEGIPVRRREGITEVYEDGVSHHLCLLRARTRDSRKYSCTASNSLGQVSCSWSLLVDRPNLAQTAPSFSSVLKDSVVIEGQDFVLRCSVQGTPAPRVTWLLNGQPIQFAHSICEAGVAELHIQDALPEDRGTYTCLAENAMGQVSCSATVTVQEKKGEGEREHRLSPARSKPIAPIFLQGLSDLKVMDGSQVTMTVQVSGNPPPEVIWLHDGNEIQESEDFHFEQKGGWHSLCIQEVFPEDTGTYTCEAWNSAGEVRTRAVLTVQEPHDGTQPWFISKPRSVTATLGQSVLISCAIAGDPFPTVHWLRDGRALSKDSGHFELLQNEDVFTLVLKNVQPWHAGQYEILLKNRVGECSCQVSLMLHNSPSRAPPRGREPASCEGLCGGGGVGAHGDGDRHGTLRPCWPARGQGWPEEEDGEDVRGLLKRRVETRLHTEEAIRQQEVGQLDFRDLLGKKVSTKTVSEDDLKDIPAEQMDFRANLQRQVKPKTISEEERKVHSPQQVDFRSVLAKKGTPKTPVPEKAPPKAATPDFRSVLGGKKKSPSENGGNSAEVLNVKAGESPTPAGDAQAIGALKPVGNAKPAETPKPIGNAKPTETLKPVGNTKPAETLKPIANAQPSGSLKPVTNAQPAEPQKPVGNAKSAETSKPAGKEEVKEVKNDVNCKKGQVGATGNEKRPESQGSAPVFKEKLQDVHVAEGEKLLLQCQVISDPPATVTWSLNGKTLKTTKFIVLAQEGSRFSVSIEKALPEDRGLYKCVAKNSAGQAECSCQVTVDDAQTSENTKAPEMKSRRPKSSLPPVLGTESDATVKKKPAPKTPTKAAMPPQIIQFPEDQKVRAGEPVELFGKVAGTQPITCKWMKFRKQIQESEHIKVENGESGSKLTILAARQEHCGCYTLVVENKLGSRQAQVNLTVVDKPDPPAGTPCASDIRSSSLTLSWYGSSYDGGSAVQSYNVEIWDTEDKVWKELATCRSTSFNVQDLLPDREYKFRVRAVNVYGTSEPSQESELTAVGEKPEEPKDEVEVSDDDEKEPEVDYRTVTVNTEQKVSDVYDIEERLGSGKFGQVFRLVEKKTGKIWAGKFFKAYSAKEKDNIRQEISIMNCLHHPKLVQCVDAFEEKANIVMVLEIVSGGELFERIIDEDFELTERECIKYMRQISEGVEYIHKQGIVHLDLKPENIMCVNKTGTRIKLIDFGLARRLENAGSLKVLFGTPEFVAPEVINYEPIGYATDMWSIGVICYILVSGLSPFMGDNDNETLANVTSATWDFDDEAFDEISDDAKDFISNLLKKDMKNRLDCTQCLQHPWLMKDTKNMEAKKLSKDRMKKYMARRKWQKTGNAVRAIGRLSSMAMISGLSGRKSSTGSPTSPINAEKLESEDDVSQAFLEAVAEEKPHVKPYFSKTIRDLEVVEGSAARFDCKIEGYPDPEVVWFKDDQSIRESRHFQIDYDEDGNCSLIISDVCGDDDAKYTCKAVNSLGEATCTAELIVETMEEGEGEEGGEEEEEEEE
Sequence of UniProt Q5M8N4 (Q5M8N4 whole entry): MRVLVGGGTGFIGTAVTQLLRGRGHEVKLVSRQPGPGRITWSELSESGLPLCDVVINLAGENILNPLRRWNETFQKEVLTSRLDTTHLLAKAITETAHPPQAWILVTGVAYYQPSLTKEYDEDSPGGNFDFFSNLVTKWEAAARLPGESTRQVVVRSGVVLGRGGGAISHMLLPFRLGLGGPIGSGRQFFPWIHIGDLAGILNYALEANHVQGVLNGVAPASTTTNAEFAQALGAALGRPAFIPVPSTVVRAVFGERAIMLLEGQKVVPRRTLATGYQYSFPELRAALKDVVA
Sequence of UniProt Q64310 (Q64310 whole entry): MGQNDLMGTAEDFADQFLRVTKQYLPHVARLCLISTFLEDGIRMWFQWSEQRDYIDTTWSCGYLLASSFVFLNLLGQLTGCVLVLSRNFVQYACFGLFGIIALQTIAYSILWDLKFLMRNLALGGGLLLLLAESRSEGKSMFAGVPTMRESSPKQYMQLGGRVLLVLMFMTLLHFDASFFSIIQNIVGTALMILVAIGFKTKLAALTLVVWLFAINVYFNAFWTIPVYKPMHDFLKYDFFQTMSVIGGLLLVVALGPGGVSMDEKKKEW
Sequence of UniProt Q61335 (Q61335 whole entry): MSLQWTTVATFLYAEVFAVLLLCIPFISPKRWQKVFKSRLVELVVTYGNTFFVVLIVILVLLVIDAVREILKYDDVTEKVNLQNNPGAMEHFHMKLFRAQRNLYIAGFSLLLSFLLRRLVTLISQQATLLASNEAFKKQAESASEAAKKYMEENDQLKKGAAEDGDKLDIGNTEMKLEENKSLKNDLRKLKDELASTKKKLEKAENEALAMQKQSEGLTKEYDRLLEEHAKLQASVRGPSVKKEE

| Target | log2 fold change |
| --- | --- |
| UniProt O35469 (peptide sequence: QTILDVNLK, peptide start residue: 95) | -0.227 |
| UniProt P28652 (peptide sequence: NLINQMLTINPAKR, peptide start residue: 247) | -2.11 |
| UniProt Q9CRD0 (peptide sequence: FKKLENSPLGEALR, peptide start residue: 102) | 0.663 |
| UniProt Q9DBM2 (peptide sequence: VGIPVVAVESDPKQLDTAKK, peptide start residue: 317) | 0.344 |
| UniProt Q7TMR0 (peptide sequence: AHNAFDPSSVLLSR, peptide start residue: 459) | 0.784 |
| UniProt Q00623 (peptide sequence: TQLAPHSEQMR, peptide start residue: 184) | 0.455 |
| UniProt A2A8Z1 (peptide sequence: VVLPTFILERR, peptide start residue: 391) | 0.538 |
| UniProt Q99KH8 (peptide sequence: GEPPHSELHPMK, peptide start residue: 215) | -1.74 |
| UniProt O35857 (peptide sequence: NSKGEVYDGDPDKVQR, peptide start residue: 403) | -0.52 |
| UniProt Q8BWW9 (peptide sequence: VKPPFVPTIR, peptide start residue: 928) | -2.86 |
| UniProt Q01705 (peptide sequence: QWTQQHLDAADLR, peptide start residue: 1832) | -0.742 |
| UniProt Q9JK48 (peptide sequence: NFIEGDYK, peptide start residue: 149) | 0.247 |
| UniProt Q8C878 (peptide sequence: LPEHCIEYVR, peptide start residue: 245) | 0.505 |
| UniProt Q07417 (peptide sequence: GISAFLVPMPTPGLTLGKKEDK, peptide start residue: 209) | 0.268 |
| UniProt Q9WU79 (peptide sequence: ASGGASDGGFSAIK, peptide start residue: 220) | 0.201 |
| UniProt P52332 (peptide sequence: NVLVESEHQVK, peptide start residue: 1007) | -2.98 |

| Target | log2 fold change |
| --- | --- |
| UniProt Q5M8N4 (peptide sequence: LGLGGPIGSGR, peptide start residue: 177) | -0.493 |
| UniProt Q05020 (peptide sequence: TYPISMDEK, peptide start residue: 59) | 0.537 |
| UniProt O55137 (peptide sequence: GLAPEQPVTLR, peptide start residue: 25) | -0.292 |
| UniProt Q6PDN3 (peptide sequence: VSDVYDIEER, peptide start residue: 1482) | -1.2 |
| UniProt Q8VCH6 (peptide sequence: LTQGETLR, peptide start residue: 368) | 0.499 |
| UniProt Q64310 (peptide sequence: SMFAGVPTMR, peptide start residue: 140) | 0.247 |
| UniProt O35492 (peptide sequence: MLEFDPAQR, peptide start residue: 600) | -1.13 |
| UniProt Q9EPE9 (peptide sequence: EVTPVSSIPIETHR, peptide start residue: 553) | -0.718 |
| UniProt P41241 (peptide sequence: GSLVDYLR, peptide start residue: 272) | -1.06 |
| UniProt Q6XUX1 (peptide sequence: SLQDVLLHR, peptide start residue: 640) | -1.84 |
| UniProt P70349 (peptide sequence: IIFEDDR, peptide start residue: 31) | -0.309 |
| UniProt Q99LB7 (peptide sequence: AYGIESHVLSPAETK, peptide start residue: 175) | -0.446 |
| UniProt Q8BZ09 (peptide sequence: IQGPQPVPGEIK, peptide start residue: 234) | 0.534 |
| UniProt Q3UTQ8 (peptide sequence: DIKPENLLISHNDVLK, peptide start residue: 135) | -1.56 |
| UniProt Q61335 (peptide sequence: QAESASEAAK, peptide start residue: 139) | 0.352 |
